Out of some 5,500 compounds screened, about 2,000 (36%) were called active. Another 18% or so got no clear call; they are omitted. Rule as the data show it: active = normalized growth mostly below about 0.91 (no sharp cut-off); inconclusive = no clear call, values can overlap the other calls; inactive = mostly above about 0.92. The list shows a part of the results.
Test: chemical genetic growth profiling, strain panel (AID 1159580);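 also: tested at 20 µM; growth read once vehicle control cultures reached saturation at 30 °C; 1 = growth at the plate median or of vehicle wells; lower values mean less growth of the strain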
Settings: S. cerevisiae deletion strains, growth OD

Measured: normalized growth

CCOP(=S)(OCC)Oc1nc(Cl)c(Cl)cc1Cl
active: locus YBR009C, strain hhf1, active compounds read low 0.873 | locus YDR137W, strain rgp1, active compounds read low 0.832 | locus YDR392W, strain spt3, active compounds read low 0.615 | locus YER155C, strain BEM2 (second series), active compounds read low 0.748 | locus YHR142W, strain chs7, active compounds read low 0.847 | locus YJL164C, strain tpk1, active compounds read low 0.914
inactive: locus YAL013W, strain DEP1, active compounds read low 1.01 | locus YAL021C, strain ccr4, active compounds read low 0.974 | locus YAL026C, strain drs2, active compounds read low 0.941 | locus YAL030W, strain snc1, active compounds read low 0.951 | locus YBL061C, strain skt5, active compounds read low 0.964 | locus YBR021W, strain FUR4, active compounds read low 1.01 | locus YBR023C, strain chs3, active compounds read low 0.963 | locus YBR171W, strain sec66, active compounds read low 0.95 | locus YBR229C, strain ROT2, active compounds read low 0.997 | locus YBR231C, strain swc5, active compounds read low 0.963 | locus YBR279W, strain paf1, active compounds read low 0.98 | locus YCL011C, strain gbp2, active compounds read low 0.938 | locus YCL016C, strain dcc1, active compounds read low 0.981 | locus YCL029C, strain bik1, active compounds read low 0.99 | locus YCL069W, strain vba3, active compounds read low 0.972 | locus YCR088W, strain abp1, active compounds read low 0.951 | locus YDL005C, strain med2, active compounds read low 0.968 | locus YDL035C, strain GPR1, active compounds read low 1.03 | locus YDL040C, strain nat1, active compounds read low 0.955 | locus YDL074C, strain BRE1, active compounds read low 0.985 | locus YDL101C, strain DUN1, active compounds read low 1.01 | locus YDL134C, strain PPH21, active compounds read low 0.988 | locus YDL185W, strain tfp1, active compounds read low 0.994 | locus YDL192W, strain arf1, active compounds read low 0.989 | locus YDR001C, strain nth1, active compounds read low 0.948 | locus YDR069C, strain doa4, active compounds read low 0.949 | locus YDR101C, strain arx1, active compounds read low 0.981 | locus YDR150W, strain NUM1, active compounds read low 1.01 | locus YDR159W, strain sac3, active compounds read low 0.952 | locus YDR162C, strain NBP2, active compounds read low 1.01 | locus YDR195W, strain ref2 1.03 | locus YDR297W, strain sur2, active compounds read low 0.957 | locus YDR318W, strain mcm21, active compounds read low 0.981 | locus YDR334W, strain swr1, active compounds read low 0.947 | locus YDR335W, strain msn5, active compounds read low 0.973 | locus YDR388W, active compounds read low 0.986 | locus YDR502C, strain sam2, active compounds read low 0.988 | locus YEL003W, strain gim4, active compounds read low 0.964 | locus YEL037C, strain rad23, active compounds read low 0.959 | locus YEL061C, strain CIN8 (second series), active compounds read low 0.957 | locus YEL061C, strain CIN8, active compounds read low 1 | locus YER015W, strain faa2, active compounds read low 0.964 | locus YER016W, strain bim1, active compounds read low 0.973 | locus YER110C, active compounds read low 0.993 | locus YER111C, strain swi4, active compounds read low 0.958 | locus YER155C, strain BEM2, active compounds read low 1 | locus YER167W, strain BCK2, active compounds read low 1.01 | locus YFR010W, strain ubp6, active compounds read low 0.961 | locus YGL078C, strain dbp3, active compounds read low 0.98 | locus YGL086W, strain mad1, active compounds read low 0.987 | locus YGL167C, strain pmr1, active compounds read low 0.947 | locus YGL173C, strain kem1, active compounds read low 0.977 | locus YGL227W, strain vid30, active compounds read low 0.935 | locus YGL240W, strain doc1, active compounds read low 0.949 | locus YGL248W, strain PDE1, active compounds read low 1.01 | locus YGL253W, strain hxk2, active compounds read low 0.948 | locus YGR078C, strain PAC10, active compounds read low 0.987 | locus YGR135W, strain pre9, active compounds read low 0.986 | locus YGR229C, strain SMI1, active compounds read low 0.98 | locus YGR252W, strain gcn5, active compounds read low 0.976 | locus YHR013C, strain ard1, active compounds read low 1.07 | locus YHR027C, strain rpn1, active compounds read low 0.966 | locus YHR030C, strain SLT2, active compounds read low 1.01 | locus YHR079C, strain IRE1 (second series), active compounds read low 0.991 | locus YHR094C, strain hxt1, active compounds read low 0.983 | locus YHR129C, strain ARP1, active compounds read low 0.995 | locus YHR200W, strain rpn10, active compounds read low 0.986 | locus YIL066C, strain RNR3, active compounds read low 0.991 | locus YIL073C, strain SPO22, active compounds read low 0.961 | locus YIL125W, strain kgd1, active compounds read low 0.981 | locus YIR030C, strain dcg1, active compounds read low 0.991 | locus YJL092W, strain hpr5, active compounds read low 0.959 | locus YJL095W, strain BCK1 (second series), active compounds read low 0.949 | locus YJL095W, strain BCK1, active compounds read low 0.973 | locus YJL115W, strain asf1, active compounds read low 0.971 | locus YJL129C, strain trk1, active compounds read low 0.921 | locus YJL134W, strain LCB3, active compounds read low 1.01 | locus YJL154C, strain vps35, active compounds read low 0.937 | locus YJL166W, strain qcr8, active compounds read low 0.961 | locus YJL168C, strain set2, active compounds read low 0.988 | locus YJL187C, strain SWE1 (second series), active compounds read low 0.996 | locus YJR043C, strain POL32, active compounds read low 1.02

From PubChem BioAssay AID1159580 (chemical genetic matrix, 2015)
